Compounds with a hit are over-represented: about 0.9% of the library has one in this group of screens.
PPARg SRC-1 ag: agonists of human PPARgamma SRC-1 coactivator recruitment; activation, % at 8 µM; 0.41% of 200,000 active; P37231; PPARgamma-SRC-1 coactivator recruitment biochemical assay; in the data active = activation above about 19%;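 note: 0% = DMSO and 100% = reference agonist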
SRC3 TRFRET art: TR-FRET artefact, counter-screen to PPARgamma/SRC-3 agonist assay. PPARgamma/SRC-3 format; hits give high values. AID 1048. 0.39% of 99,000 active. TR-FRET ratio at 8 µM; in the data active = TR-FRET ratio above about 2000
SRC2 TRFRET art: flags TR-FRET format artefacts in PPARgamma SRC-2 recruitment agonist screen; TR-FRET artefact counter-screen; hits give high values; TR-FRET ratio at 8 µM; 0.4% of 200,000 active; in the data active = TR-FRET ratio above about 2000
PPARg SRC-2 ag: promotes SRC-2 coactivator recruitment by human PPARgamma | P37231 | PPARgamma LBD-SRC-2 recruitment, biochemical | activation, % at 8 µM | 0.34% of 200,000 active;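 note: 0% = vehicle and 100% = reference agonist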
PPARg SRC-3 ag: agonists of human PPARgamma SRC-3 coactivator recruitment; P37231; biochemical PPARgamma/SRC-3 coactivator recruitment assay; activation, % at 8 µM; 0.26% of 200,000 active; AID 731; in the data active = activation above about 23%;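 note: 0% = DMSO and 100% = reference agonist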
SRC1 TRFRET art: counter-screen for PPARgamma SRC-1 recruitment agonists: TR-FRET artefact; TR-FRET detection artefact counter-screen, emission ratio; hits give high values; TR-FRET ratio at 8 µM; 0.34% of 99,000 active; AID 1051; in the data active = TR-FRET ratio above about 2300
PPARg SRC2 conf: human PPARgamma SRC-2 recruitment agonism, confirmation; shares compounds with PPARg SRC-3 ag; biochemical SRC-2 recruitment by PPARgamma; activation, % at 8 µM; 52% of 790 active;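 note: 0% = vehicle alone and 100% = reference agonist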
PPARg SRC1 ag: human PPARgamma SRC-1 recruitment agonism, confirmation | activation, % at 8 µM | PPARgamma–SRC-1 coactivator recruitment biochemical assay | 43% of 790 active | shares compounds with PPARg SRC-3 ag | AID 1300; in the data active = activation above about 20%;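 note: 0% = vehicle wells and 100% = reference agonist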
PPARg SRC3 conf: confirmation of agonists of SRC-3 recruitment by human PPARgamma; biochemical PPARgamma-SRC-3 coactivator recruitment, agonist mode; 29% of 790 active; activation, % at 8 µM; shares compounds with PPARg SRC-3 ag; in the data active = activation above about 24%;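 note: 0% = vehicle wells and 100% = reference agonist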
An asterisk follows results filed as active; nt = not tested or not shown. Cut-off read from the data, not from the text of the source, unless noted: active = activation above about 22%; inactive = the rest.

SMILES | PPARg SRC-1 ag | SRC3 TRFRET art | SRC2 TRFRET art | PPARg SRC-2 ag | PPARg SRC-3 ag | SRC1 TRFRET art | PPARg SRC2 conf | PPARg SRC1 ag | PPARg SRC3 conf
N#CC1=C(N)OC2=C(CC/C2=C\c2ccc(F)cc2)C1c1ccc(F)cc1 (stereo unspecified) | -6 | 1626 | 1504 | 7 | 1 | 1727 | nt | nt | nt
O=C(Nc1ccccc1)c1ccc(-c2ccccc2)s1 | 39* | 2060* | 2178* | 39* | 17 | 2787* | 44* | 35* | 26*
CCC(OC(=O)c1cc2sccc2n1C)C(=O)NCc1ccco1 (stereo unspecified) | 31* | nt | 1504 | 10 | 14 | nt | 16 | 25* | 26*
CC(C)Nc1nc(Oc2ccc(Cl)cc2)cc(C(F)(F)F)n1 | 11 | nt | 1676 | 23* | 6 | nt | 0 | 3 | 0
Cc1ccc(C2=NC3(CCCCC3)NC2=S)cc1 | -2 | 1567 | 1697 | -2 | 0 | 1722 | nt | nt | nt
COc1cc(/C=C/C(=O)Nc2nc3ccc(S(=O)(=O)NC(C)C)cc3s2)cc(OC)c1OC | 14 | 1648 | 1783 | 23* | 1 | 1944 | 2 | -1 | -1
COc1cc(OC)cc(C(=O)N=c2sc3ccccc3n2C)c1 | 3 | 1632 | 1838 | 10 | 3 | 1871 | nt | nt | nt
COc1ccc(/C=N/NC(=O)c2ccc(N(C)S(=O)(=O)c3ccccc3)cc2)cc1OC | -1 | 1522 | 1606 | -1 | -5 | 1868 | nt | nt | nt
CCn1c(=O)cc(SCC(=O)Nc2cccc(SC)c2)c2ccccc21 | 35* | nt | 2529* | 42* | 47* | nt | 44* | 28* | 28*
COc1ccc2c(C)cc(=S)[nH]c2c1 | 32* | 2185* | 1987* | 22* | 15 | 2499* | 6 | 6 | 4
COc1cc(C2C(C(C)=O)=C(O)C(=O)N2CCc2c[nH]c3ccccc23)ccc1O (stereo unspecified) | 19* | nt | 1653 | 5 | 9 | nt | 0 | 0 | 3
O=C(C1=C(O)C(=O)N(CC2CCCO2)C1c1cccnc1)c1ccco1 (stereo unspecified) | 3 | nt | 1600 | 3 | 7 | nt | nt | nt | nt
CCN(CC)c1ccc(NC(=O)CSc2nnc(N)s2)cc1C | 20* | nt | 1642 | 2 | 15 | nt | -2 | -3 | 0
CCn1c(=O)cc(OCC(=O)Nc2cccc(C)n2)c2ccccc21 | -2 | nt | 1437 | 6 | -8 | nt | nt | nt | nt
Cc1ccccc1OCCOc1ccccc1C=C(C#N)C#N | 20* | 2057* | 2050* | 13 | 12 | 2244 | 21 | 17 | 13
N#C/C(=C\c1ccc(N2CCCCC2)o1)C(N)=O | 21* | 1746 | 1938 | 15 | 11 | 2106 | -2 | 3 | 0
CNc1ncnc2sc(-c3ccccc3)cc12 | -2 | 1461 | 1590 | -5 | 0 | 2133 | nt | nt | nt
CC(Sc1cnc2ccccc2n1)C(=O)O (stereo unspecified) | 12 | nt | 1899 | 26* | 21 | nt | 6 | -1 | 6
COc1ccccc1/C=C/CN1CCCC(CCC(=O)NCc2ccccc2F)C1 (stereo unspecified) | -2 | 1464 | 1422 | -6 | -3 | 1576 | nt | nt | nt
CCN(CC)c1ccc2cc(-c3nc4ccccc4n3C)c(=O)oc2c1 | -1 | nt | 1610 | 1 | 10 | nt | nt | nt | nt
CCOC1(/N=C(\C)NS(=O)(=O)c2ccc(Cl)cc2)C(C)=CC(=O)C=C1C | 2 | 1447 | 1421 | -8 | 2 | 1673 | nt | nt | nt
CN(C)c1ccc(N/C=C/C(=O)C(C)(C)C)cc1 | 13 | nt | 2723* | 81* | 70* | nt | 7 | 10 | 7
Cc1cccc2cc(CN(Cc3ccc(F)cc3)Cc3nnnn3C3CCCC3)c(=O)[nH]c12 | 10 | nt | 4917* | 112* | 62* | nt | 1 | 1 | 1
CSc1nnc(CSc2cc(C)nc(N(C)C)n2)o1 | -5 | 1469 | 1533 | -7 | -6 | 1706 | nt | nt | nt
c1cc2c(cnc3cscc32)s1 | 49* | 2526* | 2391* | 53* | 29* | 3316* | 62* | 51* | 42*
O=C(Nc1ccncc1)c1cn(-c2ccccc2)nc1-c1cccs1 | 2 | nt | 1391 | 3 | -4 | nt | nt | nt | nt

High-throughput results as filed in PubChem BioAssay.
